Results as given in PubChem BioAssay (NCI).
Compounds without any hit were thinned out: in the full panel of roughly 83,000, 20% have a hit.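 For each line, cells grew in 96-well plates with the test compound present at a single concentration for 48 hours.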

Columns and labels:
Test in all cases: NCI-60 one-dose screen, 48 h (100 = growth as untreated, 0 = no growth, -100 = all killed)
Settings in all cases: 10 µM; active = growth percent below 10; inactive = the rest
NCI-H23 lung = test system: NCI-H23 lung
NCI-H226 lung = test system: NCI-H226 lung
NCI-H322M lung = test system: NCI-H322M lung
HOP-62 NSCLC = test system: HOP-62 NSCLC
NCI-H460 lung = test system: NCI-H460 lung
HOP-92 NSCLC = test system: HOP-92 NSCLC
NCI-H522 lung = test system: NCI-H522 lung
A549/ATCC NSCLC = test system: A549/ATCC NSCLC
786-0 renal = test system: 786-0 renal
COLO 205 colon = test system: COLO 205 colon
DU-145 prostate = test system: DU-145 prostate
K-562 leukemia = test system: K-562 leukemia
MALME-3M melanoma = test system: MALME-3M melanoma
RXF 393 renal = test system: RXF 393 renal
SF-268 CNS = test system: SF-268 CNS
SF-295 CNS = test system: SF-295 CNS
SF-539 CNS = test system: SF-539 CNS
UACC-257 melanoma = test system: UACC-257 melanoma
M14 melanoma = test system: M14 melanoma
MDA-MB-231 breast = test system: MDA-MB-231 breast

Measured: growth

O=[N+]([O-])c1ccc(-c2noc(-c3cccs3)n2)cc1
inactive: NCI-H23 lung 82.1% | NCI-H226 lung 86.3% | NCI-H322M lung 81.4% | HOP-62 NSCLC 87.6% | NCI-H460 lung 82.7% | HOP-92 NSCLC 91.8% | NCI-H522 lung 81.7% | A549/ATCC NSCLC 81.3% | 786-0 renal 76.1% | COLO 205 colon 111% | DU-145 prostate 89.3% | K-562 leukemia 93.7% | MALME-3M melanoma 91.7% | RXF 393 renal 92% | SF-268 CNS 101% | SF-295 CNS 72.9% | SF-539 CNS 81.3% | UACC-257 melanoma 100% | M14 melanoma 91.7%

CC(C)=C(NC(=O)c1ccccc1)C(=O)O
inactive: NCI-H23 lung 107% | NCI-H226 lung 103% | NCI-H322M lung 104% | HOP-62 NSCLC 115% | NCI-H460 lung 111% | HOP-92 NSCLC 84.5% | NCI-H522 lung 92.3% | A549/ATCC NSCLC 105% | 786-0 renal 112% | COLO 205 colon 112% | DU-145 prostate 106% | K-562 leukemia 102% | MALME-3M melanoma 99% | RXF 393 renal 103% | SF-268 CNS 96.1% | SF-295 CNS 116% | SF-539 CNS 110% | UACC-257 melanoma 97.5% | M14 melanoma 108%

CC(C)CCCC(=O)O
inactive: NCI-H23 lung 106% | NCI-H226 lung 101% | NCI-H322M lung 93.4% | HOP-62 NSCLC 102% | NCI-H460 lung 102% | HOP-92 NSCLC 73.9% | NCI-H522 lung 103% | A549/ATCC NSCLC 105% | 786-0 renal 116% | COLO 205 colon 112% | DU-145 prostate 111% | K-562 leukemia 135% | MALME-3M melanoma 98.5% | MDA-MB-231 breast 123% | RXF 393 renal 93% | SF-268 CNS 106% | SF-539 CNS 98.5% | UACC-257 melanoma 117% | M14 melanoma 119%

c1csc(-c2cc(-c3cc(-c4cccs4)[nH]n3)n[nH]2)c1
inactive: NCI-H23 lung 91% | NCI-H226 lung 79.1% | NCI-H322M lung 94.4% | HOP-62 NSCLC 88.3% | NCI-H460 lung 107% | HOP-92 NSCLC 93.6% | NCI-H522 lung 88.9% | A549/ATCC NSCLC 107% | 786-0 renal 98.9% | COLO 205 colon 114% | DU-145 prostate 106% | K-562 leukemia 84.7% | MALME-3M melanoma 88.3% | RXF 393 renal 112% | SF-268 CNS 107% | SF-295 CNS 96.8% | SF-539 CNS 93.8% | UACC-257 melanoma 109% | M14 melanoma 96.9%

CCOc1ccc2[nH]c(=S)sc2c1
inactive: NCI-H23 lung 94.4% | NCI-H226 lung 109% | NCI-H322M lung 105% | HOP-62 NSCLC 99.1% | NCI-H460 lung 110% | HOP-92 NSCLC 82.2% | NCI-H522 lung 104% | A549/ATCC NSCLC 103% | 786-0 renal 99.7% | COLO 205 colon 112% | DU-145 prostate 111% | K-562 leukemia 90.8% | MALME-3M melanoma 97.8% | MDA-MB-231 breast 104% | RXF 393 renal 116% | SF-268 CNS 103% | SF-295 CNS 111% | SF-539 CNS 106% | UACC-257 melanoma 104% | M14 melanoma 99%

Nc1nc2c(c(-c3nc(N)nc4c3CCc3ccccc3-4)n1)CCc1ccccc1-2
inactive: NCI-H23 lung 97.4% | NCI-H226 lung 89.9% | NCI-H322M lung 115% | HOP-62 NSCLC 91.4% | NCI-H460 lung 117% | HOP-92 NSCLC 95.1% | NCI-H522 lung 99.1% | A549/ATCC NSCLC 106% | 786-0 renal 110% | COLO 205 colon 116% | DU-145 prostate 107% | K-562 leukemia 99.2% | MALME-3M melanoma 85.3% | RXF 393 renal 115% | SF-268 CNS 103% | SF-295 CNS 99.5% | SF-539 CNS 93.1% | UACC-257 melanoma 109% | M14 melanoma 105%

COc1ccc(-c2cc(-c3cc(-c4ccc(OC)cc4)nc(N)n3)nc(N)n2)cc1
inactive: NCI-H23 lung 102% | NCI-H226 lung 99.4% | NCI-H322M lung 94.3% | HOP-62 NSCLC 94.7% | NCI-H460 lung 99.5% | HOP-92 NSCLC 105% | NCI-H522 lung 100% | A549/ATCC NSCLC 97.8% | 786-0 renal 103% | COLO 205 colon 107% | DU-145 prostate 102% | K-562 leukemia 98.9% | MALME-3M melanoma 91.2% | RXF 393 renal 101% | SF-268 CNS 102% | SF-295 CNS 96.2% | SF-539 CNS 98.1% | UACC-257 melanoma 99.4% | M14 melanoma 104%

COC(=O)c1cc(-c2ccc(Cl)c(Cl)c2)[nH]c(=O)c1C#N
inactive: NCI-H23 lung 107% | NCI-H226 lung 94.6% | NCI-H322M lung 95.4% | HOP-62 NSCLC 95.5% | NCI-H460 lung 109% | HOP-92 NSCLC 91.4% | NCI-H522 lung 97.6% | A549/ATCC NSCLC 101% | 786-0 renal 91.7% | COLO 205 colon 114% | DU-145 prostate 108% | K-562 leukemia 108% | MALME-3M melanoma 89.1% | RXF 393 renal 109% | SF-268 CNS 102% | SF-295 CNS 96.1% | SF-539 CNS 101% | UACC-257 melanoma 98.4% | M14 melanoma 99.2%

CCS(=O)(=O)CCCl
inactive: NCI-H23 lung 101% | NCI-H226 lung 114% | NCI-H322M lung 97.1% | HOP-62 NSCLC 105% | NCI-H460 lung 109% | HOP-92 NSCLC 92.3% | NCI-H522 lung 90% | A549/ATCC NSCLC 97.4% | 786-0 renal 105% | COLO 205 colon 126% | DU-145 prostate 96.8% | K-562 leukemia 93% | MALME-3M melanoma 93.3% | RXF 393 renal 105% | SF-268 CNS 106% | SF-295 CNS 102% | SF-539 CNS 104% | UACC-257 melanoma 94.5% | M14 melanoma 94.4%
